# Assay outcomes as filed in PubChem BioAssay.
# CYP2C9 act: activators of human CYP2C9; P11712; recombinant CYP2C9, luciferin-H conversion, luminescence; active compounds read high; factor 1 = untreated enzyme, 0 = blocked; activation factor at 5 µM; hit rate 1.4% among 96,000; AID 1024;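 active = activation factor of 2 or more for CYP2C9 at a 5 µM dose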;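 also: 0 = sulfaphenazole-blocked wells and 1 = vehicle-only wells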
# CYP2C9 inh: inhibitors of human CYP2C9. P11712. CYP2C9 Supersomes, luciferin-H conversion, luminescence. inhibition, % at 5 µM. hit rate 20% among 96,000. AID 777;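 active = blocking of liver enzyme CYP2C9 beyond about 50% at 5 µM, limit read from the data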
# CYP2C19 inh: inhibitors of human CYP2C19; inhibition, % at 5 µM; AID 778; P33261; hit rate 21% among 96,000; CYP2C19 Supersomes, luciferin-H EGE luminescence, 30 min;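 active = CYP2C19 inhibition above a set limit at 5 µM in the primary screen, cut at about 50% in these data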;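 also: plate controls were negative control wells for no effect and 2.5 mM tranylcypromine positive control for full effect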
# Target sequence (P33261 whole entry, looked up): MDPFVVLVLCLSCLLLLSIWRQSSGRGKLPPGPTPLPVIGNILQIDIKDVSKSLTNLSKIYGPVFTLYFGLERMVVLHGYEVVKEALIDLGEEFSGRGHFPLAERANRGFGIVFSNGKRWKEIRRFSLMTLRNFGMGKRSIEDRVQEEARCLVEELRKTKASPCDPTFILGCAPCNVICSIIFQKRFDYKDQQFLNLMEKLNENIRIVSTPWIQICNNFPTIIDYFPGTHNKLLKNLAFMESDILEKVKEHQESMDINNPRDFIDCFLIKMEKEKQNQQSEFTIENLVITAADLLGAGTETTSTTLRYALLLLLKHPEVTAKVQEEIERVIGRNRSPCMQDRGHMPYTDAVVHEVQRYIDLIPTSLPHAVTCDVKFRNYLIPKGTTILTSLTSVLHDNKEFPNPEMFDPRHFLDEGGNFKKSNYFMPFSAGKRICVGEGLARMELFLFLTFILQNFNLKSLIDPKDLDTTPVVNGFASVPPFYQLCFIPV
# sEH inhibitor: soluble epoxide hydrolase (human) inhibition; inhibition, % at 2 µM; P34913; AID 707; hit rate 0.34% among 91,000; recombinant human sEH enzymatic activity assay; in the data active = inhibition above about 80%
# CYP2C19 act: activators of human cytochrome P450 2C19. 96,000 tested, under 10 active. activation factor at 5 µM. AID 1025. P33261. recombinant CYP2C19, luciferin-H EGE luminescence; active compounds read high; 0 = fully inhibited enzyme, 1 = untreated enzyme;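 active = activation factor of at least 2 at 5 µM in the primary screen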;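 also: 0 = wells with 2.5 mM tranylcypromine and 1 = vehicle-only wells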
# sEH act: increases human soluble epoxide hydrolase activity; hit rate 0.04% among 91,000; AID 717; activation, % at 2 µM; P34913; purified human sEH enzymatic activity, activator screen; in the data active = activation above about 37%
# * = called active by the depositor; . = no result given. Rows were chosen to be rich in hits. Some 27% of all compounds tested hit in one or more screens of this group.
SMILES,CYP2C9 act,CYP2C9 inh,CYP2C19 inh,sEH inhibitor,CYP2C19 act,sEH act
COc1cc(CN2C(=O)C(NC(=O)c3ccco3)(C(F)(F)F)C3=C2CC(C)(C)CC3=O)cc(OC)c1 (configuration not stated),0.4,60*,14,-10,0.9,7
Cc1sc2ncnc(SCC#N)c2c1C,1.3,-27,2,.,1,.
COc1ccc(NC(=O)CC2SC(=Nc3ccccc3)NC2=O)c(OC)c1 (configuration not stated),0.6,37,-8,14,1.1,-14
CN1CCN(Cc2cccc(Oc3ccccc3)c2)CC1,0.9,10,69*,-8,0.3,2
CCOC(=O)c1c(NC(=O)C2CCCO2)sc(C(=O)OC(C)(C)C)c1C (configuration not stated),0.7,31,10,-12,0.9,14
O=C(Nc1ccccc1)Nc1ccc(S(=O)(=O)N2CCCCC2)cc1,0.8,22,-5,92*,1,-92
CCOC(=O)N1CCN(C(=O)CSCC(=O)Nc2nc(-c3ccc(OC)cc3)cs2)CC1,0.2,83*,84*,-1,0.2,-2
CN1C(=O)CC(N2CCN(Cc3ccc(Cl)cc3)CC2)C1=O (configuration not stated),0.9,7,23,-20,0.8,21
CC(C)c1nnc(NC(=O)CCCCCN2C(=O)C3C4C=CC(C4)C3C2=O)s1 (configuration not stated),0.8,19,-2,.,1,.
COc1ccc(S(=O)(=O)NCCSc2ccc(Cl)cc2)cc1OC,.,.,.,-6,.,11
CCCCNC(=O)COC(=O)c1cc2c(C)nn(-c3ccccc3)c2s1,0.2,78*,51*,.,0.5,.
C=CCOc1c(CNc2ncn[nH]2)cccc1OC,1,5,12,3,0.9,-3
COC(=O)[C@@H](NC(=O)Nc1ccccc1F)C(C)C,1,-4,17,1,0.8,0
Cc1ccc(SC(C)C(=O)NCC(C)C)cc1 (configuration not stated),0.7,29,35,5,0.7,-2
Cc1ccc(-c2nnc(N3CCCCC3)c3ccccc23)cc1S(=O)(=O)NCC1CCCO1 (configuration not stated),0.5,46,10,7,0.9,-8
Clc1ccccc1-c1nc2ccccc2c2nncn12,0.8,16,62*,-10,0.4,9
COc1ccc(N(CC(=O)Nc2ccc(F)c(Cl)c2)S(=O)(=O)c2c(C)noc2C)cc1,0.9,14,4,14,1,-12
CC(C)(C)OC(=O)N1CCN(c2ccc(CNC(=O)c3ccc(Cl)cc3)cc2)CC1,0.5,48,38,2,0.6,-3
COc1ccc(NC(=O)CCN2CCN(S(=O)(=O)c3cc(Cl)ccc3OC)CC2)cc1,0.4,65*,97*,16,0,-17
CCCCCCCCCC(=O)N/N=C/c1ccc(C)s1,0.3,74*,77*,76,0.2,-76
COc1cccc(C(C#N)N2N=C(C)CC2(C)C)c1O (configuration not stated),0.9,6,.,-5,.,5
O=c1c(F)cn(C2CCCO2)c(=O)n1Cc1c(F)cccc1Cl (configuration not stated),0.8,16,92*,24,0.1,-19
O=C(CCC(=O)N1CCN(c2ccccn2)CC1)Nc1nnc(C2CCCCC2)s1,0.9,10,16,.,0.8,.
C=CCNC(=O)CCNS(=O)(=O)c1ccc(Br)cc1,1.6,-59,20,.,0.8,.
COc1ccc(-c2nn3c(C4CCCCC4)nnc3s2)cc1OC,0.4,64*,74*,-8,0.3,8
SMILES,CYP2C9 act,CYP2C9 inh,CYP2C19 inh,sEH inhibitor,CYP2C19 act,sEH act
O=C(CCSc1nc2cc(Cl)ccc2o1)N1CCOCC1,1.2,-17,35,2,0.7,-2
O=C(Nc1nncs1)c1c(F)c(F)c(F)c(F)c1F,1,4,17,13,0.8,-14
CCn1c(SC(C)C(=O)NC2CCCc3ccccc32)nnc1-c1cccs1 (configuration not stated),0.1,86*,89*,-6,0.1,2
Cn1nc(OC(=O)Nc2ccc(F)cc2)cc1C(F)(F)F,0.9,13,2,10,1,-10
CC(=O)N1CCc2ccc(C(=O)CN3CCN(c4cccc(C)c4C)CC3)cc21,1,0,-4,16,1,-14
C=CCn1c(SCC(=O)c2ccc(Br)cc2)nnc1C(CC(C)C)NC(=O)c1cccs1 (configuration not stated),1.1,-6,18,-2,0.8,3
Cc1ccc(CSC2=Nc3ccccc3C3=NC(CCC(=O)NCc4ccco4)C(=O)N23)cc1 (configuration not stated),0.1,87*,21,0,0.8,0
CCOC(=O)C(CC)n1nc(C)n2c(cc3sccc32)c1=O (configuration not stated),0.5,50,31,.,0.7,.
Cc1sc(-n2c(C)cc(C=O)c2C)c(C(=O)O)c1C,0.9,8,-8,-15,1.1,12
O=C(OCC(=O)N1CCN(C(=O)c2ccco2)CC1)c1cc(-c2ccc(Cl)c(Cl)c2Cl)nc2ccccc12,0.3,69*,40,12,0.6,-13
CC(O)c1nc2ccccc2n1C/C=C/c1ccccc1 (configuration not stated),0.5,55*,98*,-5,0,10
COc1ccc(S(=O)(=O)Nc2cc(C)nn2-c2ccccc2)cc1,0,98*,18,8,0.8,-8
Cc1nc(N2CCN(C(=O)c3ccco3)CC2)c2c3c(sc2n1)CCCC3,.,.,.,-5,.,11
CC1(C)Cc2c(sc3c2c(=N)n(Cc2ccco2)c(=O)n3Cc2ccc(F)cc2)CO1,0.8,24,10,.,0.9,.
C(=N\n1cnnc1)/c1ccc(OCc2cccc3ccccc23)cc1,0.2,81*,38,-18,0.6,15
CCOC(=O)c1sc(NC(=O)CSc2n[nH]c(-c3ccccc3)n2)c(C#N)c1C,0.3,72*,19,.,0.8,.
CCCc1[nH]nc2c1C(c1ccc(OC)c(CSC3=NCCS3)c1)C(C#N)=C(N)O2 (configuration not stated),0.4,58*,45,22,0.5,-19
O=C(O)CN1C(=O)SC(Nc2ccccc2C(=O)O)C1=O (configuration not stated),1.1,-9,1,-3,1,1
Cn1c(SCc2cccnc2)nnc1-c1c[nH]c2ccccc12,0.5,49,83*,.,0.2,.
CCOc1ccc(Br)cc1/C(C)=N\NC1=NCCN1,0.9,11,20,-3,0.8,-1
O=C(O)c1cnc(-c2ccccc2)nc1Sc1cccc(Cl)c1,0.6,40,6,7,0.9,-4
N#CC1=C(N)N(c2ccc(Oc3ccccc3)cc2)C(=O)C1,0.5,52*,46,-11,0.5,10
